# Reference: PubChem BioAssay AID1986 (Sanford-Burnham Center for Chemical Genomics, 2009)
# In all, about 290,000 compounds went through this assay and about 890 (0.31%) were called active. No stated cut-off is given here; in the data, active means inhibition mostly above about 52% (no sharp cut-off); inactive means mostly below about 76%. Shown is part of a subset that was picked to be rich in actives.
# Test: inhibitors of HIV fusion peptide binding, primary screen, biochemical, uHTS, fluorescence dequenching (AID 1986)
# Conditions: cell-free peptide binding, 30 min, stronger effect = higher value
# [1] = measured here: repeat confirmation average inhibition, at 18.6 µM
SMILES,inhibition (at 20 µM),inhibition [1]
Cc1cc2ccccn2c1C(=O)c1ccc(NN)c([N+](=O)[O-])c1,-4.5% (inactive),
N#C/C(=C/c1ccc(N2CCCCC2)o1)C(=O)NCCc1c[nH]c2ccccc12,11.8% (inactive),
CCc1ccc(/C=C/c2c[nH]c3ccccc23)[n+](CC)c1,2.5% (inactive),
CN1C(=O)/C(=C/c2cn(CC(=O)NCc3ccco3)c3ccccc23)NC1=S,0.4% (inactive),
Cc1ccc(N2CC(C(=O)Nc3nnc(SCC(=O)NCC4CCCO4)s3)CC2=O)cc1 (stereo unspecified),0.9% (inactive),
O=S(=O)([N-]c1nc2ccccc2nc1-[n+]1ccccc1)c1ccccc1,9.8% (inactive),
CC1=C(C#N)C(=O)NC(=O)/C1=C/c1ccc(-c2ccc(S(N)(=O)=O)cc2)o1,46.5% (inactive),
Oc1oc(-c2ccccc2)nc1C=Nc1ccccc1,-1.4% (inactive),
COc1ccc(/C=C(\C#N)c2nc3ccccc3[nH]2)cc1O,-0.7% (inactive),
COc1ccc(/C=N/NC(=O)c2cccc([N+](=O)[O-])c2)cc1OC(=O)c1ccc(C)cc1,-0.7% (inactive),
O=C(Nc1cc(S(=O)(=O)N2CCCCC2)ccc1O)c1ccccc1NS(=O)(=O)c1ccc(F)c(F)c1,62.7% (active),
COc1cccc(N2C(=O)C(c3ccccc3)=C(c3nc4ccccc4s3)C2NC(C)=O)c1 (stereo unspecified),0.6% (inactive),
CN(CC(=O)NC1CCCCC1)S(=O)(=O)c1ccc2c(c1)c(=O)n(C)c(=O)n2C,-0.8% (inactive),
O=C1C=C(O)c2cccc3cccc1c23,9% (inactive),
Cc1ccccc1OCc1nc(-c2ccc(-n3cccc3)cc2)no1,3.2% (inactive),
CC(C)c1ccc(NC(=O)CCNS(=O)(=O)c2ccc3[nH]c(=O)oc3c2)cc1,2.1% (inactive),
Cc1ccc(NC(=O)CN2C(=O)S/C(=C\c3ccc(-c4cccc(C(=O)O)c4C)o3)C2=O)cc1C,68.7% (inactive),6.8%
CN(C)/N=C/c1c(O)ccc2ccccc12,-5.1% (inactive),
O=C(O)c1ccc(COc2ccccc2/C=C2/NC(=O)N(c3cccc(Cl)c3)C2=O)cc1,53.3% (active),
NS(=O)(=O)c1ccc(-c2ccc(C=C3C(=O)c4ccccc4C3=O)o2)cc1,1.7% (inactive),
CCN(CC)c1ccc(/C=C2\SC(=O)N(C(C)C)C2=O)o1,56.4% (active),
CCOc1ccc2c(c1)c1nnc(SCC(=O)NC3CC3)nc1n2C,-0.7% (inactive),

SMILES,inhibition (at 20 µM),inhibition [1]
N#C/C(=C\c1ccc(-c2cccc(C(F)(F)F)c2)o1)C(=O)Nn1cnnc1,49.6% (inactive),
Cc1cc(C)c(NC(=O)CCCSc2nnc(N)s2)c(C)c1,-0.5% (inactive),
O=C(O)CCc1cc(I)c(Oc2ccc(O)c(I)c2)c(I)c1,75.1% (active),
Cc1cc(C(F)F)n2ncc(C(=O)NC3CCCCCC3)c2n1,3.7% (inactive),
Oc1[nH]c2ccc(Br)cc2c1N=Nc1ccc(F)cc1,164% (inactive),
Cc1cccc(Nc2nnc(SCC(=O)NCc3cccs3)s2)c1,-0.3% (inactive),
COc1cccc(C=N[C@@H](CO)[C@@H](O)c2ccc([N+](=O)[O-])cc2)c1O,-1% (inactive),
CC[n+]1ccc(/C=C/c2c[nH]c3ccccc23)cc1,97.2% (active),77.7%
COc1cccc(N=C2NC(=O)/C(=C/c3cc([N+](=O)[O-])ccc3O)S2)c1,64.2% (inactive),33%
N#C/C(=C\c1ccc(-c2ccc(S(=O)(=O)N3CCOCC3)cc2)o1)C(=O)NC1CC1,5.1% (inactive),
O=C(O)c1cc(C(=O)O)cc(-c2ccc(/C=c3/sc4nc5ccccc5n4c3=O)o2)c1,63.3% (active),
CCOc1ccc(/C=C2\SC(=S)N(C(C(=O)O)c3ccccc3)C2=O)cc1OC (stereo unspecified),12.1% (inactive),
Cc1c(NC(=O)c2ccc(Cl)s2)c(=O)n(-c2ccccc2)n1C,0.5% (inactive),
Cc1c(N=C2N=C(NC(=O)NC(C)(C)C)c3ccccc32)c(=O)n(-c2ccccc2)n1C,-0.2% (inactive),
CCOC(=O)C1CCN(C(=O)Nc2ccc3nc(C)c(C)nc3c2)CC1,0.1% (inactive),
Cc1ccc(/C=C(\C#N)C(=O)Nc2ccccn2)o1,0.3% (inactive),
O=C1CCC/C(=N/NC(=O)c2sc3ccccc3c2Cl)C1,81.5% (inactive),39.7%
CCCCC(=O)Nc1cccn2ncnc12,0.2% (inactive),
CN(C)CCN(C(=O)/C=C/c1cccs1)c1nc2c(F)cc(F)cc2s1,56.7% (active),
Cc1ccccc1N=Nc1ccc(O)c2ncccc12,-1.3% (inactive),
O=C(Nc1cccc(OCC(=O)N2CCOCC2)c1)c1ccc(C(F)(F)F)cc1,1.4% (inactive),
Cc1ccc(S(=O)(=O)NC(=O)c2ccc(Br)o2)c(C)c1,-0.8% (inactive),

SMILES,inhibition (at 20 µM),inhibition [1]
CCSC1=N/C(=C\c2ccc3c(c2)OCO3)C(=O)S1,9.4% (inactive),
COc1cc(/C=N/N=C2/NC(=O)C(CC(=O)O)S2)ccc1OCc1cccc(Cl)c1 (stereo unspecified),47.1% (inactive),
CCOc1cccc(C(=O)Nc2cccc(C(C)=O)c2)c1,-0.2% (inactive),
CCN=C1S/C(=C\c2ccc(-c3cccc(C(=O)O)c3)o2)C(=O)N1CC,42% (inactive),
COc1ccc(OC)c(NC(=O)Cc2nn(C)c(=O)c3ccccc23)c1,2.9% (inactive),
Cc1cnc(C(=O)OCc2csc(CC(=O)Nc3ccccc3C)n2)cn1,1.8% (inactive),
O=C1NC(=S)S/C1=C\C=C\c1ccc([N+](=O)[O-])o1,56.6% (active),
O=C1OC(c2cccs2)=N/C1=C/c1ccc(-c2cccc(C(=O)O)c2)o1,53% (inactive),13.5%
O=C(N/N=C/c1cc([N+](=O)[O-])cc([N+](=O)[O-])c1O)/C(=C\c1cccs1)NC(=O)c1ccccc1,65% (active),
C[n+]1ccc(/C=C/c2c[nH]c3ccc(F)cc23)cc1,77.8% (active),85.8%
NC(=O)c1c(NC(=O)C2COc3ccccc3O2)sc2c1CCN(Cc1ccccc1)C2 (stereo unspecified),103% (active),54%
CCN(CC)S(=O)(=O)c1ccc(C(=O)OCCN2C(=O)c3cccc4c(N5CCOCC5)ccc(c34)C2=O)cc1,150% (inactive),
CCN(CC)c1ccc(/C=C2/C(=O)ON=C2C)cc1,100% (active),
CC(C)(C)OC(=O)CN1C(=O)S/C(=C\c2ccc(-c3cccc(C(=O)O)c3)o2)C1=O,51.8% (inactive),40.6%
COc1ccc(-c2cc(C(=O)Nc3ccc(S(=O)(=O)Nc4onc(C)c4C)cc3)c3ccccc3n2)cc1,64.1% (inactive),40.8%
O=C(CN1CCN(c2ccccc2)CC1)N1CCc2[nH]c3ccccc3c2C1,2% (inactive),
Cc1ccn2c(Nc3ccccc3)c(-c3ccccn3)nc2c1,-2.6% (inactive),
N#CC1CC(c2ccccc2)=NN1c1ccccc1[N+](=O)[O-] (stereo unspecified),-3.1% (inactive),
O=C(Nc1cccc(-c2nc3cc(Cl)ccc3o2)c1)C1CCCO1 (stereo unspecified),1% (inactive),
NC(=O)c1nsc(C(=O)N(c2cccc(F)c2)C(C(=O)NC2CCCC2)c2ccc(O)cc2)c1N (stereo unspecified),-1.3% (inactive),
CC(=O)c1ccc(-n2nnnc2SCC(=O)Nc2sc(C)c(C)c2C#N)cc1,6.6% (inactive),
CC1=C(C(=O)NC2CCCc3c2cnn3-c2cccc(C)c2C)OCCO1 (stereo unspecified),-0.2% (inactive),

SMILES,inhibition (at 20 µM),inhibition [1]
COc1ccccc1/C=C/C=C1\Oc2c(ccc(O)c2CN2CCN(CCO)CC2)C1=O,122% (active),
CCN1CCN(CC(O)COc2ccc(Cl)cc2)CC1 (stereo unspecified),-1.2% (inactive),
COc1ccccc1OCCCCOc1ccccc1C(C)=O,0.9% (inactive),
Cn1c(=O)c2cc(S(=O)(=O)NCCC(=O)NC3CCCCCC3)ccc2n(C)c1=O,-0.8% (inactive),
CCN(CC)CC(O)CCCCCCCCC(=O)OC (stereo unspecified),-0.6% (inactive),
CCOc1ccccc1-c1c2cc(O)c(=O)cc-2oc2cc(O)c(O)cc12,118% (active),
O=C(O)/C=C/c1cccc(NC(=O)Nc2ccc([N+](=O)[O-])cc2)c1,1.6% (inactive),
O=C(N/N=C/c1cc([N+](=O)[O-])ccc1O)C(O)(c1ccccc1)c1ccccc1,15.6% (inactive),
CC1=NN(c2nc(-c3ccc(Cl)cc3)cs2)C(=O)C1,-1.9% (inactive),
Cc1cccc(C)c1NC(=O)C(Cl)=C(Cl)Cl,0.7% (inactive),
CCN(CC)S(=O)(=O)c1ccc(C(=O)Nc2nnc(-c3ccco3)o2)cc1,9.7% (inactive),
COc1cc(C2CC(=O)Nc3c2c(=O)nc2c(C)cccn32)cc(OC)c1OC (stereo unspecified),0% (inactive),
COc1cc(/C=C2/C(=N)N3C(=NC2=O)SN=C3S(=O)(=O)C(C)C)ccc1OS(=O)(=O)c1ccccc1,71.6% (active),
COC(=O)c1ccc(N2NC(=O)/C(=C/c3ccc(-c4ccc(Cl)c(C(=O)O)c4)o3)C2=O)cc1,54.7% (active),
CC(C)COc1ccc(S(=O)(=O)n2cc(F)c(=O)[nH]c2=O)cc1,2.9% (inactive),
Cc1cc(C)n2cc(CSc3nncn3C)nc2n1,-1.3% (inactive),
COc1ccc(N2C(=O)c3cccc4c(N(C)CCO)ccc(c34)C2=O)cc1,150% (inactive),
Cc1ccc(NC(=O)Cn2cnc3sc(C(=O)NCc4ccco4)c(C)c3c2=O)cc1Cl,-1.5% (inactive),
CCc1nnc(NS(=O)(=O)c2ccc(NC(=S)NC(=O)/C=C/c3ccc([N+](=O)[O-])cc3)cc2)s1,25.6% (inactive),
COc1ccc(NC(=O)CSc2nnc(C)c3ccccc23)cc1,0.4% (inactive),
CC(C)(C)c1ccc(C(=O)Nc2sc3c(c2C(=O)O)CCC3)cc1,50.9% (active),
